Measured values from PubChem BioAssay (NCI).
Compounds without any hit were thinned out: in the full panel of roughly 83,000, 20% have a hit.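 Each cell line was grown in a 96-well plate and treated with one concentration of compound for 48 hours. Values below 10 were considered active.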 Values without a mark were called inactive. Active and inactive are the calls of the source.

Columns and labels:
Test in all cases: NCI-60 one-dose screen, 48 h (100 = growth as untreated, 0 = no growth, -100 = all killed)
Settings in all cases: 10 µM
NCI-H23 lung = tested on: NCI-H23 lung
NCI-H226 lung = tested on: NCI-H226 lung
NCI-H322M lung = tested on: NCI-H322M lung
HOP-62 NSCLC = tested on: HOP-62 NSCLC
NCI-H460 lung = tested on: NCI-H460 lung
HOP-92 NSCLC = tested on: HOP-92 NSCLC
NCI-H522 lung = tested on: NCI-H522 lung
A549/ATCC NSCLC = tested on: A549/ATCC NSCLC
786-0 renal = tested on: 786-0 renal
COLO 205 colon = tested on: COLO 205 colon
DU-145 prostate = tested on: DU-145 prostate
K-562 leukemia = tested on: K-562 leukemia
MALME-3M melanoma = tested on: MALME-3M melanoma
MDA-MB-231 breast = tested on: MDA-MB-231 breast
RXF 393 renal = tested on: RXF 393 renal
SF-268 CNS = tested on: SF-268 CNS
SF-295 CNS = tested on: SF-295 CNS
SF-539 CNS = tested on: SF-539 CNS
UACC-257 melanoma = tested on: UACC-257 melanoma
M14 melanoma = tested on: M14 melanoma

SMILES: O=C(c1ccccc1)C(Nc1ccccc1)c1ccccc1 (stereo not given)
- growth (NCI-H23 lung): 84.5%
- growth (NCI-H226 lung): 82.7%
- growth (NCI-H322M lung): 85.4%
- growth (HOP-62 NSCLC): 83.5%
- growth (NCI-H460 lung): 98.1%
- growth (HOP-92 NSCLC): 78.6%
- growth (NCI-H522 lung): 67.7%
- growth (A549/ATCC NSCLC): 87.4%
- growth (786-0 renal): 97.3%
- growth (COLO 205 colon): 98.7%
- growth (DU-145 prostate): 100%
- growth (K-562 leukemia): 90.5%
- growth (MALME-3M melanoma): 90%
- growth (MDA-MB-231 breast): 89.7%
- growth (RXF 393 renal): 103%
- growth (SF-268 CNS): 93.1%
- growth (SF-295 CNS): 90.7%
- growth (SF-539 CNS): 96.7%
- growth (UACC-257 melanoma): 93.4%
- growth (M14 melanoma): 97.5%

SMILES: CCNC(=S)NN
- growth (NCI-H23 lung): 93.1%
- growth (NCI-H226 lung): 99.1%
- growth (NCI-H322M lung): 78.7%
- growth (HOP-62 NSCLC): 76.2%
- growth (NCI-H460 lung): 95.6%
- growth (HOP-92 NSCLC): 87.3%
- growth (NCI-H522 lung): 105%
- growth (A549/ATCC NSCLC): 72.5%
- growth (786-0 renal): 99.5%
- growth (COLO 205 colon): 106%
- growth (DU-145 prostate): 97.9%
- growth (K-562 leukemia): 43.9%
- growth (MALME-3M melanoma): 70.4%
- growth (MDA-MB-231 breast): 90.5%
- growth (RXF 393 renal): 100%
- growth (SF-268 CNS): 103%
- growth (SF-295 CNS): 89.4%
- growth (SF-539 CNS): 100%
- growth (UACC-257 melanoma): 56.8%
- growth (M14 melanoma): 87.2%

SMILES: Fc1ccc(-c2cc(C(Cl)Cl)no2)cc1
- growth (NCI-H23 lung): 95.5%
- growth (NCI-H226 lung): 87.2%
- growth (NCI-H322M lung): 93.4%
- growth (HOP-62 NSCLC): 98.2%
- growth (NCI-H460 lung): 101%
- growth (HOP-92 NSCLC): 99.4%
- growth (NCI-H522 lung): 114%
- growth (A549/ATCC NSCLC): 122%
- growth (786-0 renal): 110%
- growth (COLO 205 colon): 115%
- growth (DU-145 prostate): 100%
- growth (K-562 leukemia): 128%
- growth (MALME-3M melanoma): 93.3%
- growth (MDA-MB-231 breast): 95.1%
- growth (RXF 393 renal): 103%
- growth (SF-268 CNS): 100%
- growth (SF-295 CNS): 97.1%
- growth (SF-539 CNS): 106%
- growth (UACC-257 melanoma): 120%
- growth (M14 melanoma): 89.3%

SMILES: CNC(=O)c1cc(Oc2ccc(NC(=O)Nc3ccc(Cl)c(OC(C)C)c3)c(F)c2)ccn1
- growth (NCI-H23 lung): 28.1%
- growth (NCI-H226 lung): 52.5%
- growth (NCI-H322M lung): 81.1%
- growth (HOP-62 NSCLC): 69.3%
- growth (NCI-H460 lung): 61.1%
- growth (HOP-92 NSCLC): 60.1%
- growth (NCI-H522 lung): 25.3%
- growth (A549/ATCC NSCLC): 44.5%
- growth (786-0 renal): 107%
- growth (COLO 205 colon): 33.5%
- growth (DU-145 prostate): 76.8%
- growth (K-562 leukemia): 21.8%
- growth (MALME-3M melanoma): 38.3%
- growth (MDA-MB-231 breast): 59.4%
- growth (RXF 393 renal): 87.6%
- growth (SF-268 CNS): 58.3%
- growth (SF-295 CNS): 33.3%
- growth (SF-539 CNS): 66.9%
- growth (UACC-257 melanoma): 26.9%
- growth (M14 melanoma): 36.1%

SMILES: COC(=O)c1cnc2c(c1)Oc1ccc(Cl)cc1-c1cc(C)nn1-2
- growth (NCI-H23 lung): 74.5%
- growth (NCI-H226 lung): 66.3%
- growth (NCI-H322M lung): 66.9%
- growth (HOP-62 NSCLC): 68.3%
- growth (NCI-H460 lung): 29.5%
- growth (HOP-92 NSCLC): 85.6%
- growth (NCI-H522 lung): 82.3%
- growth (A549/ATCC NSCLC): 59.2%
- growth (786-0 renal): 97.5%
- growth (COLO 205 colon): 71.5%
- growth (DU-145 prostate): 79.6%
- growth (K-562 leukemia): 95.8%
- growth (MALME-3M melanoma): 94.8%
- growth (MDA-MB-231 breast): 35%
- growth (RXF 393 renal): 89.8%
- growth (SF-268 CNS): 78.9%
- growth (SF-295 CNS): 92.3%
- growth (SF-539 CNS): 46.1%
- growth (UACC-257 melanoma): 107%
- growth (M14 melanoma): 95.3%

SMILES: COc1ccc(-c2csc(NC(=O)CO[N+](=O)[O-])n2)cc1
- growth (NCI-H23 lung): 93.4%
- growth (NCI-H226 lung): 102%
- growth (NCI-H322M lung): 96.1%
- growth (HOP-62 NSCLC): 101%
- growth (NCI-H460 lung): 94.1%
- growth (HOP-92 NSCLC): 118%
- growth (NCI-H522 lung): -39.7% (active)
- growth (A549/ATCC NSCLC): 84.9%
- growth (786-0 renal): 113%
- growth (COLO 205 colon): 89.1%
- growth (DU-145 prostate): 106%
- growth (K-562 leukemia): 96.8%
- growth (MALME-3M melanoma): 102%
- growth (MDA-MB-231 breast): 102%
- growth (RXF 393 renal): 125%
- growth (SF-268 CNS): 99.5%
- growth (SF-295 CNS): 101%
- growth (SF-539 CNS): 98.7%
- growth (UACC-257 melanoma): 63%
- growth (M14 melanoma): 102%

SMILES: Cc1ccc2c3c(cccc13)-c1ccccc1C2=O
- growth (NCI-H23 lung): 86.5%
- growth (NCI-H226 lung): 91.1%
- growth (NCI-H322M lung): 92.4%
- growth (HOP-62 NSCLC): 93.6%
- growth (NCI-H460 lung): 96.2%
- growth (HOP-92 NSCLC): 108%
- growth (NCI-H522 lung): 67.1%
- growth (A549/ATCC NSCLC): 81.8%
- growth (786-0 renal): 99.4%
- growth (COLO 205 colon): 93.9%
- growth (DU-145 prostate): 101%
- growth (K-562 leukemia): 108%
- growth (MALME-3M melanoma): 110%
- growth (MDA-MB-231 breast): 95.5%
- growth (RXF 393 renal): 105%
- growth (SF-268 CNS): 95.7%
- growth (SF-295 CNS): 95.1%
- growth (SF-539 CNS): 97.2%
- growth (UACC-257 melanoma): 101%
- growth (M14 melanoma): 98.6%

SMILES: COc1cc(CSc2nc3ccc(C)cc3c(=O)n2Cc2ccccc2)cc(OC)c1OC
- growth (NCI-H23 lung): 21.3%
- growth (NCI-H226 lung): 47.3%
- growth (NCI-H322M lung): 46.2%
- growth (HOP-62 NSCLC): 40.5%
- growth (NCI-H460 lung): 17.7%
- growth (HOP-92 NSCLC): 56.6%
- growth (NCI-H522 lung): -14.5% (active)
- growth (A549/ATCC NSCLC): 40%
- growth (786-0 renal): 46.8%
- growth (COLO 205 colon): -18.7% (active)
- growth (DU-145 prostate): 9.78% (active)
- growth (K-562 leukemia): 13.8%
- growth (MALME-3M melanoma): 30.1%
- growth (MDA-MB-231 breast): 44.4%
- growth (RXF 393 renal): -16.9% (active)
- growth (SF-268 CNS): 51.5%
- growth (SF-295 CNS): 31%
- growth (SF-539 CNS): -16.4% (active)
- growth (UACC-257 melanoma): 47.4%
- growth (M14 melanoma): 35.6%
